In paper PMC7862700, “An all-to-all approach to the identification of sequence-specific readers for epigenetic DNA modifications on cytosine”:

Experiments:
Test in all cases: DAPPL (digital affinity profiling via proximity ligation, sequencing); 10 mM Tris-HCl pH 7.5, 50 mM NaCl, 1 mM DTT, 4% glycerol, room temperature, 30 min; GST-TFs on glutathione beads, 16-mer random dsDNA library, 0.1% formaldehyde crosslink after washing; high values mean tight binding
Settings in all cases: protein: recombinant; tags: N-terminal GST; dsDNA, one strand shown
FEV = target: T1, FEV (Homo sapiens, UniProt Q99581 1-238)
T1 sequence: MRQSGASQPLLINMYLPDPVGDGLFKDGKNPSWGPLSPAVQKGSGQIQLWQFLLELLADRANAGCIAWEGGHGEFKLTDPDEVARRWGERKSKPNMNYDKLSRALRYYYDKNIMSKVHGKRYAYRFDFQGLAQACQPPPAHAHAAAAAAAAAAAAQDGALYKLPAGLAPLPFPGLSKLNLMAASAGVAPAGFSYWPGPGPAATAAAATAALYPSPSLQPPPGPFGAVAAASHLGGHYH
Procedure, shortened: (§1)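 Beads coated with glutathione captured GST-fused human transcription factors that had been expressed in yeast, and the factors were then given DNA barcodes and pooled with a tag-only sample. The pools were incubated with 200 nmole of a random double-stranded 16-mer DNA library in Tris/NaCl/DTT/glycerol buffer for 30 min at room temperature, washed, crosslinked with 0.1% formaldehyde and proximity-ligated with BsaI/T4 ligase at 37 °C for 1 h. PCR amplification and Illumina NextSeq500 sequencing came last. Binding signal is each hexamer's read frequency for a factor divided by its frequency for the tag-only sample.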

ETV5 = ETV5 (Homo sapiens, UniProt P41161 1-510)
Chain of ETV5 (P41161 whole entry): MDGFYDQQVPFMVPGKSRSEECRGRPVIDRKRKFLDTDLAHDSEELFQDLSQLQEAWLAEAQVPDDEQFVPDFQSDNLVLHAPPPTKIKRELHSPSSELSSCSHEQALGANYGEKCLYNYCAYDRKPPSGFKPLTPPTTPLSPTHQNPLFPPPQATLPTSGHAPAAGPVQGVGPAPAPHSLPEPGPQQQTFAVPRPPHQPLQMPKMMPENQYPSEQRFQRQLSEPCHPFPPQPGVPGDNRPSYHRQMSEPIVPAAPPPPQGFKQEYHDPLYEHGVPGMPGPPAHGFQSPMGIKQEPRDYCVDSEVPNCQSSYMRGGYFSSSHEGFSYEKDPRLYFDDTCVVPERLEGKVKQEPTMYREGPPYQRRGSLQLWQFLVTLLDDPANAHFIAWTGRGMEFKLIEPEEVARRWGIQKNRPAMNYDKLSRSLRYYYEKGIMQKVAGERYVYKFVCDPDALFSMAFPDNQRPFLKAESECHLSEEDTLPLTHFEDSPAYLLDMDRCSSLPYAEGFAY
Procedure, shortened: as §1

SPIC = target: T2, SPIC (Homo sapiens, UniProt Q8N5J4 1-248)
T2 sequence: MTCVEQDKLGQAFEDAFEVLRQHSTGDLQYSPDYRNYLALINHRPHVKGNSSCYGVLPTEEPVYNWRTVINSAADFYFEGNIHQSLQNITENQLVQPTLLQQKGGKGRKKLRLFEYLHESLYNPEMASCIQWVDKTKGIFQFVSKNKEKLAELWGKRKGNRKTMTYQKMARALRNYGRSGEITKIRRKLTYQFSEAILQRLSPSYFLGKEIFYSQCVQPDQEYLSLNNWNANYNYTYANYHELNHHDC
Procedure, shortened: as §1

ELF4 = ELF4 (Homo sapiens, UniProt Q99607 1-663)
Chain of ELF4 (Q99607 whole entry): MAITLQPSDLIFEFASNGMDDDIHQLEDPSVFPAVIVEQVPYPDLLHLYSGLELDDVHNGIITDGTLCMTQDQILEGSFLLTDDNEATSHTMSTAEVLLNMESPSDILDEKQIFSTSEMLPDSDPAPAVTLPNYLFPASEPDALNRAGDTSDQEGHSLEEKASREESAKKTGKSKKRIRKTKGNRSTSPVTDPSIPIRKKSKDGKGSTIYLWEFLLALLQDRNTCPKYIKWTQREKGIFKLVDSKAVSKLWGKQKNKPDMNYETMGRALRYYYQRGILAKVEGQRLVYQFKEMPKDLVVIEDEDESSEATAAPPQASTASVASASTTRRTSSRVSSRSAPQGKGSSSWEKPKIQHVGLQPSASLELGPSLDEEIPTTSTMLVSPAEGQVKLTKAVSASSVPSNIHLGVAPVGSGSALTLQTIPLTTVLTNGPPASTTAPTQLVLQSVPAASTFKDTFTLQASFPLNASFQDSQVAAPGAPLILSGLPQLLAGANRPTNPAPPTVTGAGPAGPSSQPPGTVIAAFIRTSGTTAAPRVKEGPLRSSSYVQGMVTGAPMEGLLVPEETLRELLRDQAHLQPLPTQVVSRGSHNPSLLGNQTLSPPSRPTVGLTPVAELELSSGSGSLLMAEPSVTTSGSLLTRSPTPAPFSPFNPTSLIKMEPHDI
Procedure, shortened: as §1

ELK4 = target: T3, ELK4 (Homo sapiens, UniProt P28324-2 1-405)
T3 sequence: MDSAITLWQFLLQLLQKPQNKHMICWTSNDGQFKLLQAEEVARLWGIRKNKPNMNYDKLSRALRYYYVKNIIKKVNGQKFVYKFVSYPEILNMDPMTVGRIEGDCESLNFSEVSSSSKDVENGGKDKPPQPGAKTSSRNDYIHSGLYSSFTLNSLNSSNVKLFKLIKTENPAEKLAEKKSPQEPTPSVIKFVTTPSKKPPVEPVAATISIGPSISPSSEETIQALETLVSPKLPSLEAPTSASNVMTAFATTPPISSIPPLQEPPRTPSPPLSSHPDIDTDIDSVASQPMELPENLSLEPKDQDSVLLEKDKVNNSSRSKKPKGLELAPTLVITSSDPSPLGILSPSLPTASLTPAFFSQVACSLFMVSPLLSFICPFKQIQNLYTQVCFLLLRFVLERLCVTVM
Procedure, shortened: as §1

ETV2 = target: T4, ETV2 (Homo sapiens, UniProt O00321 1-342)
T4 sequence: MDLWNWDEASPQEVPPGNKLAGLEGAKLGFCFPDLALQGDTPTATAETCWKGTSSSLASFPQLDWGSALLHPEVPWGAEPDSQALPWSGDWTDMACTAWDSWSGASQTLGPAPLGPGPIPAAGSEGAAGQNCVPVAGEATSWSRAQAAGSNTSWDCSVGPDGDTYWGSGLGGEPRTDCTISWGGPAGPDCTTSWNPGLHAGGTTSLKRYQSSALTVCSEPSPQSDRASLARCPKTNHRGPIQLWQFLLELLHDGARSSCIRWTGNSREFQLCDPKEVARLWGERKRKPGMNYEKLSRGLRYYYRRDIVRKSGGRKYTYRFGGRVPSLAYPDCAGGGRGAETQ
Procedure, shortened: as §1

ELF3 = target: T5, ELF3 (Homo sapiens, UniProt P78545 1-371)
T5 sequence: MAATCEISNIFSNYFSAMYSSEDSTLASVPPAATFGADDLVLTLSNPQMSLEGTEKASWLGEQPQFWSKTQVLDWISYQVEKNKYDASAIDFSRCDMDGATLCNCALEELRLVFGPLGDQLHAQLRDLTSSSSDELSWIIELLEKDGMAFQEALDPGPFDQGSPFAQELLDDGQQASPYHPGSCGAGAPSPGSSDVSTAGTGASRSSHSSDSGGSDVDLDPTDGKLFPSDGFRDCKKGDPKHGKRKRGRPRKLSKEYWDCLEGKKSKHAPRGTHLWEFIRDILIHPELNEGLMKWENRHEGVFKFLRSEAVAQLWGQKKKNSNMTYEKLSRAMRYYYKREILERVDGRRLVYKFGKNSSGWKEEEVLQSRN
Procedure, shortened: as §1

ETV1 = ETV1 (Homo sapiens, UniProt P50549 1-477)
Chain of ETV1 (P50549 whole entry): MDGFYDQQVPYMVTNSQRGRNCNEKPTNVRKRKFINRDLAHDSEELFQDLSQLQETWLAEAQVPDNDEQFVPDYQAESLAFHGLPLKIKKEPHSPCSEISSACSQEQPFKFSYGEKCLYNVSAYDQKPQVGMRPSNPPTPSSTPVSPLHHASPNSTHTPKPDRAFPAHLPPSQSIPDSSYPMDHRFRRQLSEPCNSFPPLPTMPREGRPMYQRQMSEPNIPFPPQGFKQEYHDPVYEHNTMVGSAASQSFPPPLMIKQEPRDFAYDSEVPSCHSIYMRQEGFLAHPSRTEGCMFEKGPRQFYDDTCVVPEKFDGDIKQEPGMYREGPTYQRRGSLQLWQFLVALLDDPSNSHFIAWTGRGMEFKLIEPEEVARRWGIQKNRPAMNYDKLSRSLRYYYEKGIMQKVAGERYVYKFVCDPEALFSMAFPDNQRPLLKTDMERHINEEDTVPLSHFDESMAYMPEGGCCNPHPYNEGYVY
Procedure, shortened: as §1

ERF = target: T6, ERF (Homo sapiens, UniProt P50548 1-548)
T6 sequence: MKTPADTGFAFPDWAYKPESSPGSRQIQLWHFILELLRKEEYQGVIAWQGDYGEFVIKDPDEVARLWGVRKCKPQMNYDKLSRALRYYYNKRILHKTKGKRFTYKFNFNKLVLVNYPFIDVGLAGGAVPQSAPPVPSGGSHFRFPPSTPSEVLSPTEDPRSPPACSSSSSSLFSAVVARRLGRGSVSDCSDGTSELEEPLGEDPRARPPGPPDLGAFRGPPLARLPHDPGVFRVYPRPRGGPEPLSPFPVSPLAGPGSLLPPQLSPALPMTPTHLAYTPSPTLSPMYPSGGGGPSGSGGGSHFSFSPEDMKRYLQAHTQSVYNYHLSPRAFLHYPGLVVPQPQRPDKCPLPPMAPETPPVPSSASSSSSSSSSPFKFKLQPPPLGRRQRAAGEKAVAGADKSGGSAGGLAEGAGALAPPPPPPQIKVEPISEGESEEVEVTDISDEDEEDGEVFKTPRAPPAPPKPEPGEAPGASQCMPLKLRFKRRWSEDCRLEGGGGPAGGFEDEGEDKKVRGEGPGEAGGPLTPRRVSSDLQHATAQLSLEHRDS
Procedure, shortened: as §1

ETV3L = target: T7, ETV3L (Homo sapiens, UniProt Q6ZN32 1-361)
T7 sequence: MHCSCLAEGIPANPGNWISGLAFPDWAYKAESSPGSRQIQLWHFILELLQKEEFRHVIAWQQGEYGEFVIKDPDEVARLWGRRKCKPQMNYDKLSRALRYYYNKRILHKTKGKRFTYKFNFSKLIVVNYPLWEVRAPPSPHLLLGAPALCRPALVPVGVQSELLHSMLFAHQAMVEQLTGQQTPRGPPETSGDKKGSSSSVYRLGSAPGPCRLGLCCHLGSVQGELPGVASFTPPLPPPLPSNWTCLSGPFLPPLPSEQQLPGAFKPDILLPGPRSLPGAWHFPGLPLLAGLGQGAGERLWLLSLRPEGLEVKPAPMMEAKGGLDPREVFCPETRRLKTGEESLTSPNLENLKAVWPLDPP
Procedure, shortened: as §1

ETS2 = target: T8, ETS2 (Homo sapiens, UniProt P15036 1-469)
T8 sequence: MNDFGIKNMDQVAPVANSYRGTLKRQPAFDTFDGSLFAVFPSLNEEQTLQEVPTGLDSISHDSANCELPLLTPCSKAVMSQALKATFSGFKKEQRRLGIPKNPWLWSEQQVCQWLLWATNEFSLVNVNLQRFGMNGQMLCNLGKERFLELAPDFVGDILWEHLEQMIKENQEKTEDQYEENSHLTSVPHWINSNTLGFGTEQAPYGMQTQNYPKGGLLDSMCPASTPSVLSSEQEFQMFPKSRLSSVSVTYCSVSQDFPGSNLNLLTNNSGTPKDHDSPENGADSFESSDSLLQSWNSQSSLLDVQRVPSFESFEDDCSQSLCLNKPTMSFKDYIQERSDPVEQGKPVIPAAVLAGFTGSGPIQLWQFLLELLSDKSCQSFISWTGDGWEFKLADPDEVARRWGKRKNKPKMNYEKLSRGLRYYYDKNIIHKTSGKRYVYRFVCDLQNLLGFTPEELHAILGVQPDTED
Procedure, shortened: as §1

SPDEF = target: T9, SPDEF (Homo sapiens, UniProt O95238 1-335)
T9 sequence: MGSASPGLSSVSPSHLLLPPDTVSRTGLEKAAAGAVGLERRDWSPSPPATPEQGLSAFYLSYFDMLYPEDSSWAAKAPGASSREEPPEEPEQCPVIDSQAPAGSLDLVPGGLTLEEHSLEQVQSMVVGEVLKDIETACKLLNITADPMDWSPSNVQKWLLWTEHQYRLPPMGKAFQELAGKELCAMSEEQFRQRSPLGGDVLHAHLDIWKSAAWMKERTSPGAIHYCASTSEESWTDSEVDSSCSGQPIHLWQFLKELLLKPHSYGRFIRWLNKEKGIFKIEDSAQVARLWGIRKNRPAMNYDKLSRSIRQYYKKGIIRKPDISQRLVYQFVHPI
Procedure, shortened: as §1

ETV7 = target: T10, ETV7 (Homo sapiens, UniProt Q9Y603 1-341)
T10 sequence: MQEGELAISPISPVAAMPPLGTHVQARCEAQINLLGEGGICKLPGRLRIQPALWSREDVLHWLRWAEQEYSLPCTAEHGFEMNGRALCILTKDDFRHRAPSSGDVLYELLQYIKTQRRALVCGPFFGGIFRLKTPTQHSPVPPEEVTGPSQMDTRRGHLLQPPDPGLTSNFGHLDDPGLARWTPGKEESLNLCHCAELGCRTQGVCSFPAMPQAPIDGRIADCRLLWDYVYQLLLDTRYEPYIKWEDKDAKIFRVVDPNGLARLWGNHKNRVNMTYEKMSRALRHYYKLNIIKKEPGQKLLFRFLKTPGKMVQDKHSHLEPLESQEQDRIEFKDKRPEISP
Procedure, shortened: as §1

ELF5 = target: T11, ELF5 (Homo sapiens, UniProt Q9UKW6-2 1-255)
T11 sequence: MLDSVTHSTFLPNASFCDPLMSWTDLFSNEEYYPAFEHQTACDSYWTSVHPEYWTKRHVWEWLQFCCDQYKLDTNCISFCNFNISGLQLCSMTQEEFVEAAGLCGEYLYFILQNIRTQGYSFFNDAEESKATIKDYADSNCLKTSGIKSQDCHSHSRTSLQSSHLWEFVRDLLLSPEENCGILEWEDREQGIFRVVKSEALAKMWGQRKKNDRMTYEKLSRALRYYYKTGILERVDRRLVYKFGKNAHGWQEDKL
Procedure, shortened: as §1

ETV3 = target: T12, ETV3 (Homo sapiens, UniProt P41162-2 1-143)
T12 sequence: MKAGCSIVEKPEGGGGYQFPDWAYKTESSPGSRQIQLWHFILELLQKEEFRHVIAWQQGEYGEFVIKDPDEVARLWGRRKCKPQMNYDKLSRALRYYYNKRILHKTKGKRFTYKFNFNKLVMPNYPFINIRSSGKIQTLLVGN
Procedure, shortened: as §1

ETV6 = ETV6 (Homo sapiens, UniProt P41212 1-452)
Chain of ETV6 (P41212 whole entry): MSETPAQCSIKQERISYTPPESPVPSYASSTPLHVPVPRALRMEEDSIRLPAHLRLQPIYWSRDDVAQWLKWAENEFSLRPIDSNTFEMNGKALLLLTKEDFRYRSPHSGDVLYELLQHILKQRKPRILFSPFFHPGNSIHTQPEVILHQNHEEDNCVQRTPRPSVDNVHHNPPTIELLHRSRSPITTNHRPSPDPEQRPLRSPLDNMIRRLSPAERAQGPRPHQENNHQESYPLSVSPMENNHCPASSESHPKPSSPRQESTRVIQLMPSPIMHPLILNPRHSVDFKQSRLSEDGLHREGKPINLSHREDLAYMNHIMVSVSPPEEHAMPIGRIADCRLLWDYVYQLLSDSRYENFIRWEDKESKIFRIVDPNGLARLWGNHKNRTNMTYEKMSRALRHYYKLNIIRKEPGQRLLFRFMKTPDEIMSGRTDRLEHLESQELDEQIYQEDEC
Procedure, shortened: as §1

Sequence	binding signal (FEV)	binding signal (ETV5)	binding signal (SPIC)	binding signal (ELF4)	binding signal (ELK4)	binding signal (ETV2)	binding signal (ELF3)	binding signal (ETV1)	binding signal (ERF)	binding signal (ETV3L)	binding signal (ETS2)	binding signal (SPDEF)	binding signal (ETV7)	binding signal (ELF5)	binding signal (ETV3)	binding signal (ETV6)
ACACCC	1.08 fold enrichment (6-mer frequency, TF over GST control)	1.08 fold enrichment (6-mer frequency, TF over GST control)	1.19 fold enrichment (6-mer frequency, TF over GST control)	1.07 fold enrichment (6-mer frequency, TF over GST control)	1.05 fold enrichment (6-mer frequency, TF over GST control)	1.07 fold enrichment (6-mer frequency, TF over GST control)	1.01 fold enrichment (6-mer frequency, TF over GST control)	1.14 fold enrichment (6-mer frequency, TF over GST control)	1.17 fold enrichment (6-mer frequency, TF over GST control)	1.18 fold enrichment (6-mer frequency, TF over GST control)	1.09 fold enrichment (6-mer frequency, TF over GST control)	1.21 fold enrichment (6-mer frequency, TF over GST control)	1.09 fold enrichment (6-mer frequency, TF over GST control)	1.12 fold enrichment (6-mer frequency, TF over GST control)	1.14 fold enrichment (6-mer frequency, TF over GST control)	1.01 fold enrichment (6-mer frequency, TF over GST control)
CACATA	1.1 fold enrichment (6-mer frequency, TF over GST control)	1.1 fold enrichment (6-mer frequency, TF over GST control)	1.07 fold enrichment (6-mer frequency, TF over GST control)	1.1 fold enrichment (6-mer frequency, TF over GST control)	1.07 fold enrichment (6-mer frequency, TF over GST control)	1.18 fold enrichment (6-mer frequency, TF over GST control)	1.11 fold enrichment (6-mer frequency, TF over GST control)	1.05 fold enrichment (6-mer frequency, TF over GST control)	1.17 fold enrichment (6-mer frequency, TF over GST control)	1.19 fold enrichment (6-mer frequency, TF over GST control)	1.1 fold enrichment (6-mer frequency, TF over GST control)	1.11 fold enrichment (6-mer frequency, TF over GST control)	1.03 fold enrichment (6-mer frequency, TF over GST control)	1.05 fold enrichment (6-mer frequency, TF over GST control)	1.09 fold enrichment (6-mer frequency, TF over GST control)	1.1 fold enrichment (6-mer frequency, TF over GST control)
